Measured values published in the supplement of paper PMC9262897, “Low-cost anti-mycobacterial drug discovery using engineered E. coli” (Nature Communications, 2022).
Structures can show the parent of a compound that is named as a salt. ± gives the standard deviation of the averaged measurements.

Legend:
Assay in all cases: growth (OD600 after 10 h); higher = more growth (less inhibition)
[1] = test system: E. coli TESEC Alr+ wild-type control; settings: compound 0.1 mM; raw OD600 reference: median of DMSO wells 0.241, cell-free background 0.041
Procedure: (§1)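 TESEC Mtb Alr E. coli, or the Alr+ wild-type control, in 384-well plates with Prestwick library compounds at 0.1 mM and 1% DMSO, across arabinose induction levels of 1E3 to 1E7 nM. Growth is read as OD600 after 10 h at 37 °C in triplicate biological replicates.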

E. coli TESEC Mtb Alr [2] = settings: compound 0.1 mM
Procedure: as §1

E. coli TESEC Mtb Asd = settings: compound 0.1 mM
Procedure: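 TESEC E. coli strains in which the native enzyme is deleted and replaced by arabinose-inducible Mtb Asd, DapB, CysH or TrpD, each grown in its selective medium. Strains were screened against the Prestwick library at 0.1 mM and 1% DMSO in 384-well format at low and high arabinose induction. Growth is read as OD600 after 10 h in triplicate.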

E. coli TESEC Mtb Alr [3] = settings: compound 0.1 mM; remark: listed apart in the source
Procedure: (§2)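 TESEC Mtb Alr E. coli (ΔaraC ΔtolC ΔentC Δalr ΔdadX, arabinose-inducible Mtb Alr) or the Alr+ wild-type control strain, grown in defined M9-fructose medium without D-alanine in 96-well plates with Prestwick library compounds at 0.1 mM and 1% DMSO. Low Alr induction is 0.1 µM arabinose and high induction is 10 mM arabinose.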

[4] = test system: E. coli TESEC Alr+ wild-type control; settings: compound 0.1 mM; raw OD600 reference: median of DMSO wells 0.49, cell-free background 0.052
Procedure: as §2

[5] = arabinose 1000 nM, raw OD600 reference: median of DMSO wells 0.294, cell-free background 0.041
[6] = arabinose 10000 nM, raw OD600 reference: median of DMSO wells 0.264, cell-free background 0.041
[7] = arabinose 100000 nM, raw OD600 reference: median of DMSO wells 0.201, cell-free background 0.041
[8] = arabinose 1000000 nM, raw OD600 reference: median of DMSO wells 0.193, cell-free background 0.041
[9] = arabinose 10000000 nM, raw OD600 reference: median of DMSO wells 0.146, cell-free background 0.041
[10] = arabinose induction (level): High, raw OD600 reference: median of DMSO wells 0.331, cell-free background 0.041
[11] = arabinose induction (level): Low, raw OD600 reference: median of DMSO wells 0.417, cell-free background 0.041
[12] = arabinose 100 nM, raw OD600 reference: median of DMSO wells 0.413, cell-free background 0.052
[13] = arabinose 10000000 nM, raw OD600 reference: median of DMSO wells […], cell-free background 0.052

SMILES: Cc1cc(C2CCCCC2)n(O)c(=O)c1 [Ciclopirox ethanolamine]
- growth [1]: 0.04347 ± 0.00021
- growth (E. coli TESEC Mtb Alr [2]; [5]): 0.04303 ± 5.8e-05
- growth (E. coli TESEC Mtb Alr [2]; [6]): 0.03957 ± 0.00035
- growth (E. coli TESEC Mtb Alr [2]; [7]): 0.0447 ± 0.00064
- growth (E. coli TESEC Mtb Alr [2]; [8]): 0.03987 ± 0.00012
- growth (E. coli TESEC Mtb Alr [2]; [9]): 0.0504 ± 0.00059
- growth (E. coli TESEC Mtb Asd; [10]): 0.0544 ± 0.0014
- growth (E. coli TESEC Mtb Asd; [11]): 0.0525 ± 0.0041
- growth (E. coli TESEC Mtb Alr [3]; [12]): 0.0481 ± 0.00095
- growth (E. coli TESEC Mtb Alr [3]; [13]): 0.0634 ± 0.0046

SMILES: CC[N+](C)(C)c1cccc(O)c1 [Edrophonium chloride]
- growth [1]: 0.258 ± 0.011
- growth (E. coli TESEC Mtb Alr [2]; [5]): 0.294 ± 0.012
- growth (E. coli TESEC Mtb Alr [2]; [6]): 0.266 ± 0.004
- growth (E. coli TESEC Mtb Alr [2]; [7]): 0.227 ± 0.03
- growth (E. coli TESEC Mtb Alr [2]; [8]): 0.192 ± 0.012
- growth (E. coli TESEC Mtb Alr [2]; [9]): 0.144 ± 0.0031
- growth (E. coli TESEC Mtb Asd; [10]): 0.384 ± 0.013
- growth (E. coli TESEC Mtb Asd; [11]): 0.403 ± 0.013
- growth [4]: 0.437 ± 0.029
- growth (E. coli TESEC Mtb Alr [3]; [12]): 0.401 ± 0.015
- growth (E. coli TESEC Mtb Alr [3]; [13]): 0.346 ± 0.029

SMILES: COc1cc2nc(N(C)CCCNC(=O)C3CCCO3)nc(N)c2cc1OC (centres undefined) [Alfuzosin hydrochloride]
- growth [1]: 0.215 ± 0.0062
- growth (E. coli TESEC Mtb Alr [2]; [5]): 0.286 ± 0.005
- growth (E. coli TESEC Mtb Alr [2]; [6]): 0.252 ± 0.0042
- growth (E. coli TESEC Mtb Alr [2]; [7]): 0.192 ± 0.027
- growth (E. coli TESEC Mtb Alr [2]; [8]): 0.142 ± 0.008
- growth (E. coli TESEC Mtb Alr [2]; [9]): 0.155 ± 0.011
- growth (E. coli TESEC Mtb Asd; [10]): 0.24 ± 0.029
- growth (E. coli TESEC Mtb Asd; [11]): 0.361 ± 0.029
- growth (E. coli TESEC Mtb Alr [3]; [12]): 0.4 ± 0.013
- growth (E. coli TESEC Mtb Alr [3]; [13]): 0.318 ± 0.013

SMILES: CCCCOc1ccc(C(=O)CCN2CCCCC2)cc1 [Dyclonine hydrochloride]
- growth [1]: 0.208 ± 0.004
- growth (E. coli TESEC Mtb Alr [2]; [5]): 0.278 ± 0.0053
- growth (E. coli TESEC Mtb Alr [2]; [6]): 0.252 ± 0.0069
- growth (E. coli TESEC Mtb Alr [2]; [7]): 0.183 ± 0.0081
- growth (E. coli TESEC Mtb Alr [2]; [8]): 0.143 ± 0.0049
- growth (E. coli TESEC Mtb Alr [2]; [9]): 0.144 ± 0.0069
- growth (E. coli TESEC Mtb Asd; [10]): 0.269 ± 0.064
- growth (E. coli TESEC Mtb Asd; [11]): 0.252 ± 0.01
- growth (E. coli TESEC Mtb Alr [3]; [12]): 0.408 ± 0.0048
- growth (E. coli TESEC Mtb Alr [3]; [13]): 0.355 ± 0.033

SMILES: Brc1c(NC2=NCCN2)ccc2nccnc12 [Brimondine L-Tartrate]
- growth [1]: 0.209 ± 0.0033
- growth (E. coli TESEC Mtb Alr [2]; [5]): 0.2878 ± 0.0023
- growth (E. coli TESEC Mtb Alr [2]; [6]): 0.26 ± 0.0099
- growth (E. coli TESEC Mtb Alr [2]; [7]): 0.187 ± 0.016
- growth (E. coli TESEC Mtb Alr [2]; [8]): 0.172 ± 0.011
- growth (E. coli TESEC Mtb Alr [2]; [9]): 0.152 ± 0.0034
- growth (E. coli TESEC Mtb Asd; [10]): 0.271 ± 0.038
- growth (E. coli TESEC Mtb Asd; [11]): 0.368 ± 0.061
- growth (E. coli TESEC Mtb Alr [3]; [12]): 0.416 ± 0.015
- growth (E. coli TESEC Mtb Alr [3]; [13]): 0.343 ± 0.004

SMILES: NS(=O)(=O)c1cc(C2(O)NC(=O)c3ccccc32)ccc1Cl (centres undefined) [Chlorthalidone]
- growth [1]: 0.223 ± 0.0025
- growth (E. coli TESEC Mtb Alr [2]; [5]): 0.285 ± 0.012
- growth (E. coli TESEC Mtb Alr [2]; [6]): 0.255 ± 0.0039
- growth (E. coli TESEC Mtb Alr [2]; [7]): 0.193 ± 0.0099
- growth (E. coli TESEC Mtb Alr [2]; [8]): 0.168 ± 0.003
- growth (E. coli TESEC Mtb Alr [2]; [9]): 0.144 ± 0.0027
- growth (E. coli TESEC Mtb Asd; [10]): 0.393 ± 0.037
- growth (E. coli TESEC Mtb Asd; [11]): 0.462 ± 0.078
- growth (E. coli TESEC Mtb Alr [3]; [12]): 0.415 ± 0.01
- growth (E. coli TESEC Mtb Alr [3]; [13]): 0.3322 ± 0.002

SMILES: O=C(O)/C=C/c1ccc(Cn2ccnc2)cc1 [Ozagrel hydrochloride]
- growth [1]: 0.229 ± 0.006
- growth (E. coli TESEC Mtb Alr [2]; [5]): 0.268 ± 0.019
- growth (E. coli TESEC Mtb Alr [2]; [6]): 0.263 ± 0.0041
- growth (E. coli TESEC Mtb Alr [2]; [7]): 0.197 ± 0.025
- growth (E. coli TESEC Mtb Alr [2]; [8]): 0.179 ± 0.0082
- growth (E. coli TESEC Mtb Alr [2]; [9]): 0.143 ± 0.0023
- growth (E. coli TESEC Mtb Asd; [10]): 0.248 ± 0.03
- growth (E. coli TESEC Mtb Asd; [11]): 0.422 ± 0.035
- growth [4]: 0.482 ± 0.076
- growth (E. coli TESEC Mtb Alr [3]; [12]): 0.397 ± 0.017
- growth (E. coli TESEC Mtb Alr [3]; [13]): 0.372 ± 0.014

SMILES: CCOC(=O)C1=C[C@]2(CC)CCCN3CCc4c(n1c1ccccc41)[C@@H]32 [Vinpocetine]
- growth [1]: 0.216 ± 0.0075
- growth (E. coli TESEC Mtb Alr [2]; [5]): 0.271 ± 0.015
- growth (E. coli TESEC Mtb Alr [2]; [6]): 0.25 ± 0.0089
- growth (E. coli TESEC Mtb Alr [2]; [7]): 0.184 ± 0.015
- growth (E. coli TESEC Mtb Alr [2]; [8]): 0.145 ± 0.005
- growth (E. coli TESEC Mtb Alr [2]; [9]): 0.143 ± 0.0046
- growth (E. coli TESEC Mtb Asd; [10]): 0.232 ± 0.0031
- growth (E. coli TESEC Mtb Asd; [11]): 0.379 ± 0.069
- growth [4]: 0.557 ± 0.044
- growth (E. coli TESEC Mtb Alr [3]; [12]): 0.4094 ± 0.0032
- growth (E. coli TESEC Mtb Alr [3]; [13]): 0.337 ± 0.016

SMILES: C=C[C@H]1CN2CC[C@H]1C[C@@H]2[C@@H](O)c1ccnc2ccc(OC)cc12 [Quinidine hydrochloride monohydrate]
- growth [1]: 0.22 ± 0.004
- growth (E. coli TESEC Mtb Alr [2]; [5]): 0.28 ± 0.019
- growth (E. coli TESEC Mtb Alr [2]; [6]): 0.265 ± 0.01
- growth (E. coli TESEC Mtb Alr [2]; [7]): 0.181 ± 0.0089
- growth (E. coli TESEC Mtb Alr [2]; [8]): 0.138 ± 0.0072
- growth (E. coli TESEC Mtb Alr [2]; [9]): 0.144 ± 0.0058
- growth (E. coli TESEC Mtb Asd; [10]): 0.239 ± 0.04
- growth (E. coli TESEC Mtb Asd; [11]): 0.412 ± 0.012
- growth [4]: 0.483 ± 0.07
- growth (E. coli TESEC Mtb Alr [3]; [12]): 0.4326 ± 0.004
- growth (E. coli TESEC Mtb Alr [3]; [13]): 0.356 ± 0.0089

SMILES: CN1CCN2c3ncccc3Cc3ccccc3C2C1 (centres undefined) [Mirtazapine]
- growth [1]: 0.217 ± 0.0068
- growth (E. coli TESEC Mtb Alr [2]; [5]): 0.281 ± 0.0088
- growth (E. coli TESEC Mtb Alr [2]; [6]): 0.2774 ± 0.0027
- growth (E. coli TESEC Mtb Alr [2]; [7]): 0.225 ± 0.025
- growth (E. coli TESEC Mtb Alr [2]; [8]): 0.182 ± 0.021
- growth (E. coli TESEC Mtb Alr [2]; [9]): 0.162 ± 0.0043
- growth (E. coli TESEC Mtb Asd; [10]): 0.261 ± 0.11
- growth (E. coli TESEC Mtb Asd; [11]): 0.29 ± 0.013
- growth (E. coli TESEC Mtb Alr [3]; [12]): 0.414 ± 0.014
- growth (E. coli TESEC Mtb Alr [3]; [13]): 0.336 ± 0.014

SMILES: COc1cc([C@@H]2c3cc4c(cc3[C@@H](O[C@@H]3O[C@@H]5CO[C@@H](C)O[C@H]5[C@H](O)[C@H]3O)[C@H]3COC(=O)[C@H]23)OCO4)cc(OC)c1O [Etoposide]
- growth [1]: 0.0715 ± 0.0031
- growth (E. coli TESEC Mtb Alr [2]; [5]): 0.0527 ± 0.0019
- growth (E. coli TESEC Mtb Alr [2]; [6]): 0.04273 ± 0.00025
- growth (E. coli TESEC Mtb Alr [2]; [7]): 0.0604 ± 0.0031
- growth (E. coli TESEC Mtb Alr [2]; [8]): 0.0501 ± 0.00056
- growth (E. coli TESEC Mtb Alr [2]; [9]): 0.1106 ± 0.0011
- growth (E. coli TESEC Mtb Asd; [10]): 0.112 ± 0.015
- growth (E. coli TESEC Mtb Asd; [11]): 0.0831 ± 0.013
- growth (E. coli TESEC Mtb Alr [3]; [12]): 0.129 ± 0.02
- growth (E. coli TESEC Mtb Alr [3]; [13]): 0.0985 ± 0.018
